# Measurements published in the supplement of paper PMC10981050.
# Structures can show the parent of a compound that is named as a salt.
# Tested on: MOLM14
# Assay: cell viability relative to vehicle control; higher = less cytotoxic
# Conditions: 10 µM; SRSF2 genotype: SRSF2 P95H/wt
# In short: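 After removal of identity-inconsistent compounds, the Selleck bioactive, kinase and epigenetic probe libraries were screened on CRISPR-edited mutant clones and isogenic wild-type clones of four leukaemia lines. Plates were 384-well, each well holding 2000 cells in 50 µL medium and receiving a single 10 µM acoustically dispensed dose. CellTiter-Glo luminescence was read 48 h later, after the supernatant was taken off. Genedata Screener was used to express viability as percent of the on-plate vehicle control.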
row,Compound,cell viability
1,"CN1CCN2c3ncccc3Cc3ccccc3C2C1 (centres undefined) [Mirtazapine (Remeron, Avanza)]",92.3%
2,NCCCCCN [Cadaverine],95.9%
3,CCN1CCN(Cc2ccc(C(=O)Nc3ccc(C)c(Oc4ccc5c(c4)CC(=O)N5)c3)cc2C(F)(F)F)CC1,46.6%
4,O=C(O)c1cc(C(=O)O)c2c(n1)C(=O)C(=O)c1cc(C(=O)O)[nH]c1-2 [Pyrroloquinoline Quinone Disodium Salt],88.8%
5,CC(C)C(=O)Nc1ccc([N+](=O)[O-])c(C(F)(F)F)c1 [Flutamide (Eulexin)],96.8%
6,O=C(Cc1ccccc1)Nc1nnc(CCSCCc2nnc(NC(=O)Cc3ccccc3)s2)s1,82.9%
7,CCn1nc(C2CCN(C(=O)CCO)CC2)nc1-c1cnc(N)c(-c2nnc(C(C)(C)C)o2)n1,38.2%
8,OC[C@H]1O[C@@H](Oc2cc(O)cc(/C=C/c3ccc(O[C@@H]4O[C@H](CO)[C@@H](O)[C@H](O)[C@H]4O)cc3O)c2)[C@H](O)[C@@H](O)[C@@H]1O [Mulberroside A],97.3%
9,O=C(C[S+]([O-])Cc1ccco1)NC/C=C\COc1cc(CN2CCCCC2)ccn1 (centres undefined) [Lafutidine],96.9%
10,Cn1cc(CNCC2CCN(c3ncc(C(=O)NO)cn3)CC2)c2ccccc21,0.72%
11,NC(=O)c1ccc(I)c([N+](=O)[O-])c1 [Iniparib (BSI-201)],98.6%
12,COc1cc(C=O)ccc1OC(C)=O [Acetylvanillin],104%
13,C=CS(=O)(=O)NC1CCN(C(=O)CNc2cc(I)c(Cl)cc2OC)CC1 [K-Ras(G12C) inhibitor 9],60.6%
14,CN1CCN(C(=O)c2cc3cc(Cl)ccc3[nH]2)CC1,92.6%
15,OC[C@H]1O[C@H](OC[C@H]2O[C@H](O[C@]3(CO)O[C@H](CO)[C@@H](O)[C@@H]3O)[C@H](O)[C@@H](O)[C@@H]2O)[C@H](O)[C@@H](O)[C@H]1O [Raffinose],103%
16,Cc1cc(C)nc(O)n1.O=C(Nc1ccc([N+](=O)[O-])cc1)Nc1ccc([N+](=O)[O-])cc1 [Nicarbazin],103%
17,O=c1cc(-c2ccc(O)c(O)c2)oc2cc(O)c([C@@H]3O[C@H](CO)[C@@H](O)[C@H](O)[C@H]3O)c(O)c12 [Homoorientin],83.2%
18,Clc1ccc(C(Cn2ccnc2)OCc2ccc(Sc3ccccc3)cc2)c(Cl)c1 (centres undefined) [Fenticonazole nitrate],70.6%
19,O=c1cc(N2CCOCC2)oc2c(-c3ccc4c(c3)OCCO4)csc12,15.7%

# Same assay, conditions: 10 µM; SRSF2 genotype: SRSF2 wt/wt
row,Compound,cell viability
1,O=c1cc(N2CCOCC2)oc2c(-c3ccccc3)cccc12,45.6%
2,C[C@@H]1C(=O)O[C@H](C)[C@H]1C[C@@H](O)[C@](C)(O)[C@H]1CC[C@@]2(O)C3=CC(=O)[C@@H]4C[C@@H](O)[C@@H](O)C[C@]4(C)[C@H]3CC[C@]12C [Cyasterone],105%
3,CSCC[C@H](NC(=O)[C@H](CC(C)C)NC(=O)[C@H](Cc1c[nH]c2ccccc12)NC(=O)[C@H](CCC(N)=O)NC(=O)[C@@H](NC(=O)[C@H](Cc1ccccc1)NC(=O)[C@H](CC(=O)O)NC(=O)[C@H](CCC(N)=O)NC(=O)[C@H](C)NC(=O)[C@H](CCCNC(=N)N)NC(=O)[C@H](CCCNC(=N)N)NC(=O)[C@H](CO)NC(=O)[C@H](CC(=O)O)NC(=O)[C@H](CC(C)C)NC(=O)[C@H](Cc1ccc(O)cc1)NC(=O)[C@H](CCCCN)NC(=O)[C@H](CO)NC(=O)[C@H](Cc1ccc(O)cc1)NC(=O)[C@H](CC(=O)O)NC(=O)[C@H](CO)NC(=O)[C@@H](NC(=O)[C@H](Cc1ccccc1)NC(=O)[C@@H](NC(=O)CNC(=O)[C@H](CCC(N)=O)NC(=O)[C@H](CO)NC(=O)[C@@H](N)Cc1cnc[nH]1)[C@@H](C)O)[C@@H](C)O)C(C)C)C(=O)N[C@@H](CC(N)=O)C(=O)N[C@H](C(=O)O)[C@@H](C)O [Glucagon HCl],108%
4,CCc1ccc(Cc2ccc3c(c2)[C@]2(OC3)O[C@H](CO)[C@@H](O)[C@H](O)[C@H]2O)cc1 [Tofogliflozin(CSG 452)],82.5%
5,CCCCC(C)(O)C/C=C/[C@H]1[C@H](O)CC(=O)[C@@H]1CCCCCCC(=O)OC (mixture of isomers) [Misoprostol],80.2%
6,O=C(Nc1ccc(Br)cc1)c1ccc(Br)c(S(=O)(=O)NCc2ccccc2)c1,96%
7,CC[C@H]1OC(=O)[C@H](C)[C@@H](O[C@H]2C[C@@](C)(OC)[C@@H](O)[C@H](C)O2)[C@H](C)[C@@H](O[C@@H]2O[C@H](C)C[C@H](N(C)C)[C@H]2O)[C@](C)(O)C[C@@H](C)/C(=N\OCOCCOC)[C@H](C)[C@@H](O)[C@]1(C)O [Roxithromycin (Roxl-150)],100%
8,C=C1CC[C@H](O)C/C1=C/C=C1\CCC[C@]2(C)[C@@H]([C@H](C)/C=C/[C@H](C)C(C)C)CC[C@@H]12 [Vitamin D2 (Ergocalciferol)],102%
9,O=C(c1ccc(C(=O)N2CCC(N3CCCC3)CC2)c(Nc2ccccc2)c1)N1CCC(N2CCCC2)CC1,89.4%
10,OCc1ccc(-c2ccc(-c3ccc(CO)s3)o2)s1,8.82%
11,"CCNC(=O)c1noc(-c2cc(C(C)C)c(O)cc2O)c1-c1ccc(CN2CCOCC2)cc1 [Luminespib (AUY-922, NVP-AUY922)]",1.31%
12,O=C(c1ccc(Cl)cc1)N(Cc1ccccc1)C1CCCCC1,94.6%
13,COc1ccc2c3c1O[C@H]1C[C@@H](O)C=C[C@@]31CCN(C)C2 [Galanthamine],105%
14,"CN1CCN(c2ccc3nc(-c4c(N)c5c(F)cccc5[nH]c4=O)[nH]c3c2)CC1 [Dovitinib (TKI-258, CHIR-258)]",0.38%
15,COc1cc2nc(N3CCN(C(=O)C4CCCO4)CC3)nc(N)c2cc1OC (centres undefined) [Terazosin HCl Dihydrate],96.2%
16,CC[C@H](Nc1ncnc2[nH]cnc12)c1oc2ccccc2c(=O)c1-c1cccc(F)c1 [Tenalisib (RP6530)],84.4%
17,O=C(c1ccccc1)C(O)O [Phenylglyoxal hydrate],66%
18,O=c1c(O)c(-c2ccc(O)c(O)c2)oc2cc(O)cc(O)c12 [Quercetin (Sophoretin)],97.5%
19,CO[C@H]1/C=C/O[C@@]2(C)Oc3c(C)c(O)c4c(O)c(c5c(nc6cc(C)ccn65)c4c3C2=O)NC(=O)/C(C)=C\C=C\[C@H](C)[C@H](O)[C@@H](C)[C@@H](O)[C@@H](C)[C@H](OC(C)=O)[C@@H]1C [Rifaximin (Xifaxan)],101%
20,CC[C@@]1(O)C(=O)OCc2c1cc1n(c2=O)Cc2cc3c(CN(C)C)c(O)ccc3nc2-1 [Topotecan],0.8%

row,Compound,cell viability
1,C=C(C)[C@@H]1CC[C@]2(C(=O)O[C@@H]3O[C@H](CO[C@@H]4O[C@H](CO)[C@@H](O[C@@H]5O[C@@H](C)[C@H](O)[C@@H](O)[C@H]5O)[C@H](O)[C@H]4O)[C@@H](O)[C@H](O)[C@H]3O)CC[C@]3(C)[C@H](CC[C@@H]4[C@@]5(C)CC[C@H](O[C@@H]6OC[C@H](O)[C@H](O)[C@H]6O[C@@H]6O[C@@H](C)[C@H](O)[C@@H](O)[C@H]6O)[C@@](C)(CO)[C@@H]5CC[C@]43C)[C@@H]12 [Anemoside B4],97.4%
2,"CN1CCN2c3ncccc3Cc3ccccc3C2C1 (centres undefined) [Mirtazapine (Remeron, Avanza)]",97.4%
3,NCCCCCN [Cadaverine],101%
4,CCN1CCN(Cc2ccc(C(=O)Nc3ccc(C)c(Oc4ccc5c(c4)CC(=O)N5)c3)cc2C(F)(F)F)CC1,45%
5,O=C(O)c1cc(C(=O)O)c2c(n1)C(=O)C(=O)c1cc(C(=O)O)[nH]c1-2 [Pyrroloquinoline Quinone Disodium Salt],107%
6,CC(C)C(=O)Nc1ccc([N+](=O)[O-])c(C(F)(F)F)c1 [Flutamide (Eulexin)],95.4%
7,O=C(Cc1ccccc1)Nc1nnc(CCSCCc2nnc(NC(=O)Cc3ccccc3)s2)s1,91.2%
8,CCn1nc(C2CCN(C(=O)CCO)CC2)nc1-c1cnc(N)c(-c2nnc(C(C)(C)C)o2)n1,50.8%
9,OC[C@H]1O[C@@H](Oc2cc(O)cc(/C=C/c3ccc(O[C@@H]4O[C@H](CO)[C@@H](O)[C@H](O)[C@H]4O)cc3O)c2)[C@H](O)[C@@H](O)[C@@H]1O [Mulberroside A],97.6%
10,O=C(C[S+]([O-])Cc1ccco1)NC/C=C\COc1cc(CN2CCCCC2)ccn1 (centres undefined) [Lafutidine],101%
11,Cn1cc(CNCC2CCN(c3ncc(C(=O)NO)cn3)CC2)c2ccccc21,0.54%
12,NC(=O)c1ccc(I)c([N+](=O)[O-])c1 [Iniparib (BSI-201)],100%
13,COc1cc(C=O)ccc1OC(C)=O [Acetylvanillin],101%
14,C=CS(=O)(=O)NC1CCN(C(=O)CNc2cc(I)c(Cl)cc2OC)CC1 [K-Ras(G12C) inhibitor 9],84.1%
15,CN1CCN(C(=O)c2cc3cc(Cl)ccc3[nH]2)CC1,99.3%
16,OC[C@H]1O[C@H](OC[C@H]2O[C@H](O[C@]3(CO)O[C@H](CO)[C@@H](O)[C@@H]3O)[C@H](O)[C@@H](O)[C@@H]2O)[C@H](O)[C@@H](O)[C@H]1O [Raffinose],98.1%
17,Cc1cc(C)nc(O)n1.O=C(Nc1ccc([N+](=O)[O-])cc1)Nc1ccc([N+](=O)[O-])cc1 [Nicarbazin],101%
18,O=c1cc(-c2ccc(O)c(O)c2)oc2cc(O)c([C@@H]3O[C@H](CO)[C@@H](O)[C@H](O)[C@H]3O)c(O)c12 [Homoorientin],90%
19,Clc1ccc(C(Cn2ccnc2)OCc2ccc(Sc3ccccc3)cc2)c(Cl)c1 (centres undefined) [Fenticonazole nitrate],73%
20,O=c1cc(N2CCOCC2)oc2c(-c3ccc4c(c3)OCCO4)csc12,18.2%
